Assay [1] in a line: qHTS of pediatric cancer cell lines to identify multiple opportunities for drug repurposing: Primary screen for NB1643 cells (AID 1347099).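 Also: plate controls were DMSO neutral control for no effect and bortezomib positive control for full effect; nearly all actives have a fitted effect of over 50% in size.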 The procedure, abridged: (§1)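 Cells plated at 500-1,000/well in growth medium, compounds added after 5 h. MIPE tested at 11 points (from 0.78 nM), NPC at 8 points (from 0.59 nM). CellTiter-Glo luminescence after 48 h; concentration-response curves from primary screen.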
On the technique in general: In qHTS, concentration-response curves come from the screen itself.

Assay [2] in a line: qHTS of pediatric cancer cell lines to identify multiple opportunities for drug repurposing: Primary screen for LAN-5 cells (AID 1347100).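 Also: plate controls were DMSO neutral control for no effect and bortezomib positive control for full effect.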 The procedure, abridged: (§2)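 Viability after 48 h compound treatment at 37C, 500-1,000 cells/well, read as ATP luminescence with CellTiter-Glo. Primary screens used 11-point (MIPE, 0.78 nM-46 µM) or 8-point (NPC, 0.59 nM-46 µM) final concentrations; follow-up screens used 11-point dilutions.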

Assay [3] in a line: qHTS of pediatric cancer cell lines to identify multiple opportunities for drug repurposing: Primary screen for BT-12 cells (AID 1347101).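 Also: plate controls were DMSO for no effect and bortezomib positive control for full effect; nearly all actives have a fitted effect of over 25% in size.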 In outline:
(§3)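 Cells (500-1,000/well) rested 5 h, then received compounds for 48 h; metabolically active cells were measured by CellTiter-Glo luminescence. Final concentrations spanned up to 46 µM (MIPE, 11-point) or 0.59 nM-46 µM (NPC, 8-point) in primary screens, 11-point in follow-ups.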

Assay [4] in a line: qHTS of pediatric cancer cell lines to identify multiple opportunities for drug repurposing: Primary screen for Rh18 cells (AID 1347102). Also: % is scaled to controls: 0 for no effect and ±100 for the full control effect; nearly all actives have a fitted effect of over 65% in size. The procedure, abridged:
as §2

Assay [5] is described as follows: qHTS of pediatric cancer cell lines to identify multiple opportunities for drug repurposing: Primary screen for RD cells (AID 1347104).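 Also: plate controls were DMSO for no effect and bortezomib for full effect; nearly all actives have a fitted effect of over 55% in size.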 The procedure, abridged: as §1
The nature of assay [6]: qHTS of pediatric cancer cell lines to identify multiple opportunities for drug repurposing: Primary screen for MG 63 (6-TG R) cells (AID 1347105). Also: % is scaled to controls: 0 for no effect and ±100 for the full control effect; nearly all actives have a fitted effect of over 50% in size. In outline:
as §1

Assay [7] in a line: qHTS of pediatric cancer cell lines to identify multiple opportunities for drug repurposing: Primary screen for control Hh wild type fibroblast cells (AID 1347106).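 Also: series mostly up to about 46 µM; % is scaled to controls: 0 for no effect and ±100 for the full control effect; a drop in luminescence marks cytotoxicity and a rise apparent proliferation; nearly all actives have a fitted effect of over 55% in size.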 In outline:
as §2

Assay [8] is described as follows: qHTS of pediatric cancer cell lines to identify multiple opportunities for drug repurposing: Primary screen for Rh30 cells (AID 1347107). Also: series mostly up to about 46 µM; % is scaled to controls: 0 for no effect and ±100 for the full control effect; nearly all actives have a fitted effect of over 75% in size. The procedure, abridged:
as §2

Assay [9] in a line: qHTS of pediatric cancer cell lines to identify multiple opportunities for drug repurposing: Primary screen for Rh41 cells (AID 1347108).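 Also: series mostly up to about 46 µM; luminescence drop marks cytotoxic hits; nearly all actives have a fitted effect of over 70% in size.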 The procedure, abridged:
as §1

Assay [10] has as its system Zika virus NS2B-NS3 protease. The assay can be described thus: Primary screen GU AMC qHTS for Zika virus inhibitors (AID 1347154).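 Also: 0% = no-inhibitor control and -100% = no-enzyme control; nearly all actives have a fitted effect of over 70% in size.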 In outline: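 Unlinked Zika NS2B hydrophilic domain–NS3 protease complex at 25 nM in 10 mM Tris-HCl pH 8.0, 0.01% Tween 20, with an AMC peptide substrate. Fluorescence change (340/450 nm) over 15 min at room temperature, normalized to controls, fitted to 4-parameter Hill.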

Assay [11] is described as follows: Confirmatory screen GU Rhodamine qHTS for Zika virus inhibitors qHTS (AID 1347157). Also: potency is read from the fitted curve at half-maximal effect; nearly all actives have a fitted effect of over 70% in size. In outline: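 Compounds, tested up to 114 microM, were incubated for 15 minutes with 25 nM unlinked NS2B-NS3 protease at pH 8.0. Cleavage of 1.5 microM Rhodamine110 substrate was then followed by fluorescence for 15 minutes.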
A short description of assay [12]: ZIKV-mCherry secondary qHTS for Zika virus inhibitors (AID 1347158). Also: top concentration of the series differs between compounds. The procedure, abridged: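 Vero cells, 5,000/well, plated overnight at 37 °C, then compound added and infected with recombinant ZIKV-mCherry at MOI 1 for 48-72 h. PFA-fixed, Hoechst nuclear stain, high-content imaging; cells with mCherry intensity above 450 RFU scored infected, reported as percent infection.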

Assay [13] in a line: Confirmatory screen NINDS Rhodamine qHTS for Zika virus inhibitors (AID 1347161). Also: nearly all actives have a fitted effect of over 60% in size. Also: potency is read from the fitted curve at half-maximal effect.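 As to activity change, negative = inhibition: purified Zika NS2B-NS3 protease with linked NS2B cofactor domain and Rhodamine110 peptide substrate; series mostly up to about 110 µM; plate controls were no-inhibitor control for no effect and no-enzyme control for full effect.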 The procedure, abridged: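 Aprotinin served as in-plate control. Conditions: 25 nM linked NS2B-NS3, pH 8.0 Tris buffer, titrated compounds, 15 min preincubation and 15 min reaction with 1.5 microM Rhod110 substrate at room temperature.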
The subject of assay [14] is Zika virus NS2B-NS3 protease (linked construct). The assay is described as follows: Primary screen NINDS Rhodamine qHTS for Zika virus inhibitors (AID 1347160). Also: nearly all actives have a fitted effect of over 55% in size. Also: potency is read from the fitted curve at half-maximal effect. As to activity change, negative = inhibition: % is scaled to controls: 0 for no effect and ±100 for the full control effect. In outline:
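Percent inhibition, normalized to uninhibited and enzyme-free controls, is fitted to a 4-parameter Hill equation. Fluorescence change comes from a 15-min cleavage of 1.5 microM bis-peptide Rhodamine110 substrate by 25 nM linked NS2B-NS3 at room temperature.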

Assay [15] in a line: qHTS of pediatric cancer cell lines to identify multiple opportunities for drug repurposing: Primary screen for OHS-50 cells (AID 1347103).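 Also: plate controls were DMSO neutral control for no effect and bortezomib positive control for full effect; nearly all actives have a fitted effect of over 40% in size.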 In outline:
as §3

In assay [16] the test system is Zika virus NS2B-NS3 protease (unlinked complex). The assay can be described thus: Confirmatory screen GU AMC qHTS for Zika virus inhibitors (AID 1347153).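 Also: percent inhibition with 0% = no inhibitor control and 100% = no enzyme control; nearly all actives have a fitted effect of over 70% in size.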 The procedure, abridged:
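Unlinked enzyme 25 nM, Tris pH 8.0/0.01% Tween 20; cpd 15 min RT, dark; + AMC substrate 10 µM (Km 18.3 µM); 340/450 nm read at t0 and 15 min; % inhibition → 4-param fit.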

Each structure is given as a SMILES string. Results filed as inconclusive are left out. Unmarked numbers belong to inactive results. The source made the active and inactive calls. Calls follow the shape of the dose curve; as a rule, active = well fitted curve in the direction sought with a large enough effect; inconclusive = small, poorly fitted or top-dose-only effect, or another doubt; inactive = no such curve, though single readings can be large; an effect the other way counts as inactive or inconclusive.

For the compound `O=C(OCc1ccccc1)c1ccc(O)cc1`, the compound was classed as inactive in assay [1], in assay [2], in assay [3], in assay [4], in assay [5] and in assay [6]. In addition, the call in assay [7], in assay [8], in assay [9] and in [10] was inactive.

In the case of `O=C1CCC(c2ccccc2)(C2CCN(Cc3ccccc3)CC2)C(=O)N1` (stereo not given), the result in [10] was inactive.

For `O=C(O)Cc1nn(Cc2ccc(Br)cc2F)c(=O)c2ccccc12`, the result in [10] was inactive.

For the compound `CCCCC[C@H](O)/C=C/[C@H]1[C@H](O)CC(=O)[C@@H]1CCCCCCC(=O)O`, the activity change, negative = inhibition in [10] is 5.76% [at 6.83 µM].

In the case of `O=C(O)CCC/C=C\C[C@@H]1[C@@H](/C=C/[C@@H](O)COc2cccc(Cl)c2)[C@H](O)C[C@@H]1O`, the compound was classed as inactive in assay [10].

Take `CC1(C)C(\C=C/C=C\C=C/C=C2/N(CCCCS(=O)(=O)O)c3ccc4ccccc4c3C2(C)C)=[N+](CCCCS(=O)(=O)[O-])c2ccc3ccccc3c21`: the Potency is 3.98 µM (active) in assay [11] and 5.62 µM (active) in assay [13]. Further, in [12], the compound was called inactive.

On to `CC/C=C\C/C=C\C/C=C\C/C=C\C/C=C\C/C=C\CCC(=O)O`, for which the outcome in [10] was inactive.

For `C=C1CC[C@H](O)CC1=C/C=C1\CCC[C@]2(C)[C@@H]([C@H](C)/C=C/[C@H](C)C(C)C)CC[C@@H]12`, in [14], the Potency was 12.6 µM (active).

On to `CN(C)CCCSc1ccccc1NC(=O)/C=C/c1ccccc1`, for which the compound was called inactive in assay [4], in assay [6], in assay [7], in assay [8], in assay [9] and in [10].

On to `C=C1[C@H](CO)[C@@H](O)C[C@@H]1n1cnc2c(=O)[nH]c(N)nc21`, for which, in [14], the Potency entry is “inactive”.

On to `CC/C=C\C/C=C\C/C=C\CCCCCCCC(=O)O`, for which, in [10], the activity change, negative = inhibition is -0.651% [at 6.83 µM].

Take `CO[C@H]1C[C@@H]2CC[C@@H](C)[C@@](O)(O2)C(=O)C(=O)N2CCCC[C@H]2C(=O)O[C@H]([C@H](C)C[C@@H]2CC[C@@H](OC(=O)C(C)(CO)CO)[C@H](OC)C2)CC(=O)[C@H](C)/C=C(\C)[C@@H](O)[C@@H](OC)C(=O)[C@H](C)C[C@H](C)/C=C/C=C/C=C/1C`: the Potency result in assay [14] is “inactive”.

Regarding `C[C@]12CC[C@@H]3c4ccc(OC(=O)c5ccccc5)cc4CC[C@H]3[C@@H]1CC[C@@H]2O`, in assay [14], the Potency entry was “inactive”.

Consider `N[C@H](CC(=O)O)C(=O)O`, for which the compound was called inactive in [10].

Turning to `CCC(C)[C@@H](N)C(=O)O` (stereo not given in full), in assay [10], the result was inactive.

On to `CC(=O)Nc1ccc(NC(=S)NC(=O)c2ccc(C(C)(C)C)cc2)cc1`, for which the Potency entry in assay [14] was “inactive”.

For `CC(C)(C)c1ccc(CN2CCN(C(c3ccccc3)c3ccc(Cl)cc3)CC2)cc1` (stereo not given), in assay [14], the Potency entry was “inactive”.

Consider `O=C1c2ccccc2C(=O)c2c1ccc(O)c2O`, for which the result in assay [1], in assay [2], in [3], in assay [4], in assay [15] and in assay [5] was inactive. The compound was called inactive in assay [6], in [7], in assay [8] and in assay [9].

For the compound `CO[C@H]1C[C@H](O[C@@H]2/C(C)=C/C[C@@H]3C[C@@H](C[C@]4(CC[C@H](C)[C@@H](C5CCCCC5)O4)O3)OC(=O)[C@@H]3C=C(C)/C(=N/O)[C@H]4OC/C(=C\C=C\[C@@H]2C)[C@]43O)O[C@@H](C)[C@@H]1O`, the compound was called inactive in [16]. Besides, the Potency result in assay [13] was “inactive”.

The values are drawn from PubChem BioAssay (NCATS).
